Hit rate of the full screen: of about 48,000 compounds, about 13,000 (27%) showed an effect of 50% or more. Some of the results follow.
system: Wolbachia pipientis; test: Anti-Wolbachia Cell-Based Screen; format: functional; design: scale not given: in the data most compounds retested in dose-response had high values; conditions: 5 µM

SMILES | Percent Effect
Cc1nnsc1CNC(=O)Nc1cccc(N2CCN(C)C2=O)c1 | -31.37%
CCc1ncc(C(=O)N2CCOCC2c2c(C)n[nH]c2C)s1 (stereo unspecified) | 6.424%
Cc1nnc([C@H]2C[C@H]3CN(C(=O)Cc4ccc(F)cc4)CC[C@@H]3O2)o1 | -15.1%
COc1cccc(CN(C)Cc2nc3c(cnn3C)c(=O)[nH]2)c1OC | 14.32%
Cc1n[nH]c(C)c1Sc1ccccc1NC(=O)N1CCOCC(O)C1 (stereo unspecified) | -4.124%
COc1ccc(OCCc2sc(C3(O)CCCNCC3)nc2C)cc1.Cl (stereo unspecified) | 2.251%
CN(C)c1ncc(-c2ccc(NC(=O)[C@@H]3CCCCN3)cc2)cn1 | 109.4%
O=C(N[C@@H]1CCN(C(=O)c2cc[nH]c2)C[C@H]1O)c1ccccn1 | 16.73%
CSCc1cccc(S(=O)(=O)NCc2cnn(C)c2C)c1 | -8.017%
COC(C)c1nc(CN2CCNCC2)cs1 (stereo unspecified) | 8.778%
Cc1c(C)c2c(c(C)c1O)CC[C@](C)(C(=O)O)O2 [(R)-TROLOX] | 132.5%
Cn1cc(C2(C)CN(Cc3ccc(N4CCCC4)nc3)CCO2)cn1 (stereo unspecified) | -5.624%
COc1cccc(COCC(=O)N2CCC(CC(N)=O)CC2)c1 | -12.19%
Cc1cccc(C2CCCN(S(=O)(=O)c3cccnc3)C2)n1 (stereo unspecified) | 131.9%
O=C1NCC[C@]12CN(Cc1ccsc1)C[C@H]2c1ccccc1 | 6.958%
COc1ccc(C(C(=O)O)N(C)CCN2CCCC2)cc1F (stereo unspecified) | 3.754%
CC(C)c1nc(CNC(=O)c2ccc(C(C)N3CCCCC3)o2)cs1 (stereo unspecified) | 4.315%
Cc1noc(C)c1C(=O)N1CCCC1c1c(C)nn(C)c1Cl (stereo unspecified) | 2.958%
CCCS(=O)(=O)N(C)C(=O)CCc1ccccc1 | -9.766%
Cc1ccc(N2CC[C@H]3OCC[C@@]3(C(=O)NC(C)C)C2)nn1.O=C(O)C(F)(F)F | -2.332%
Cc1cc(C)nc(N2CC=C[C@H]2C(=O)NCc2ccc3c(c2)OCO3)n1 | 114.7%
CC(C)NC(=O)[C@@H]1CN(C(=O)C2CC2)C[C@]12Cc1ccccc1C(=O)N2 | 129.2%

SMILES | Percent Effect
Cc1noc2nc(C3CCN(CC4=CCCOC4)CC3)cc(C(F)F)c12.Cl | -4.292%
CNc1cc(CNC(=O)c2ccnc(OC)c2)nc(-c2ccncc2)n1 | 103.5%
c1ccc(-c2cc(NCCCC3CCOC3)n3nccc3n2)cc1 (stereo unspecified) | -17.54%
CCN(CC1=CCN(C)CC1)C(=O)CCOC | 97.45%
CCOc1cccc(C(C)NCc2ccc(OC)c(OC)c2OC)c1 (stereo unspecified) | 2.292%
CCc1ncc2c(n1)CN(Cc1nc(-c3ccccn3)no1)CC2 | 1.522%
CCCC(=O)N(CCCN1CCOCC1)c1nc2c(Cl)cccc2s1.Cl | 31%
CCCC(C)CS(=O)(=O)NCc1cccnc1N(C)C (stereo unspecified) | 13.21%
CCc1nnc2sc(-c3cc(C(C)C)n[nH]3)nn12 | 154.2%
Cc1cnn(C2CN(Cc3nnc(-c4ccccc4Cl)o3)C2)c1 | 0.6902%
Cn1ccnc1C1CCN(C(=O)COCC(F)(F)C(F)F)CC1 | -2.138%
Cc1nc(-c2ccccc2)n(CC(=O)NC2CCCCC2)n1 | 105.1%
CN(C)C(=O)NC1COC2(CCN(C(=O)c3ccc(Cl)cc3)CC2)C1 (stereo unspecified) | -7.709%
Cl.O=C(NCC(F)F)c1cnc(C2CCCN2)cn1 (stereo unspecified) | 98.86%
CC(C)=CCN1CCN(Cc2nccn2C)[C@H]2CS(=O)(=O)C[C@H]21 | 99.3%
Clc1ccccc1-c1nnc(CSCCN2CCOCC2)o1 | -8.486%
Cc1n[nH]c(C)c1Sc1ccccc1NC(=O)N1CCOCC1 | -5.626%
Cn1cc(N2CCCC(Nc3ccc4c(c3)CCC(=O)N4)C2=O)cn1 (stereo unspecified) | -0.6283%
CNc1nccc(-c2cn(C)nc2C)n1 | 5.366%
Cc1noc(C)c1C(=O)NCc1cc[nH]n1 | -8.617%
Cc1cnc(N2CCCC3(COCCN(c4nccs4)C3)C2)nc1 (stereo unspecified) | -8.565%
CCOc1cccc(COC(=O)c2ccc(F)cn2)n1 | -9.322%

SMILES | Percent Effect
Clc1cccc2c3c([nH]c12)CCN(Cc1cc2n(n1)CCCNC2)C3 | -3.179%
Cc1nnc(CN(Cc2cccc(Br)c2)C2CC2)o1 | -10%
Cc1ccc(CN2CCn3cc(CN4CCN(C)CC4)nc3C2)cc1.O=C(O)C(F)(F)F.O=C(O)C(F)(F)F.O=C(O)C(F)(F)F | 108%
COc1ccccc1CNc1cnn(CC(F)F)c1 | 103.3%
CN1CCN(CC2CC2)C(=O)C12CCN(C(=O)c1cnccn1)CC2 | -10.28%
CC(C)n1[nH]c(=O)c2c1NC(=O)CC2c1cccc(OC(F)F)c1 (stereo unspecified) | 18.26%
CCOC(=O)N1CCN(Cc2ccc(OCc3nccn3C)cc2)CC1 | 3.799%
Cn1c(=O)c2cc(C(=O)NCCOCC(F)(F)F)ccc2n(C)c1=O | 109.9%
Cn1c2c(c(=O)n1C)CN(C(=O)c1ccco1)CCC2 | 0.5105%
Cc1noc([C@H]2C[C@@H]3CCN(CC4CC4)C[C@H]3O2)n1.O=C(O)C(F)(F)F | 1.445%
O=C(NC1CC1)N1CCC2(CC1)CC(N1CCOCC1)c1ccccc12.O=C(O)C(F)(F)F (stereo unspecified) | 2.797%
COc1cccc2c1OCC(C(=O)NCCn1nc(C)c(Cl)c1C)C2 (stereo unspecified) | -38.77%
Cc1ccc(C(=O)N2CC[C@H](N3CCOCC3)[C@H](CCCO)C2)cc1O | -3.81%
Cc1cccc(CN2CCOC3(COCCN(CCN(C)C)C3)C2)n1.O=C(O)C(F)(F)F.O=C(O)C(F)(F)F.O=C(O)C(F)(F)F (stereo unspecified) | -6.557%
CN1CCN(Cc2nc3c(s2)CCCC3)[C@H]2CS(=O)(=O)C[C@H]21 | -12.07%
OC(CNc1ccc(Cl)cn1)CN1CCOCC1 (stereo unspecified) | -5.222%
N#Cc1cccc(N2CCOCC3(CCCN(C(=O)NC4CC4)C3)C2)c1 (stereo unspecified) | 10.86%
COCCO[C@H]1CCN(c2cc(OC)ncn2)[C@H]1Cc1ccncc1 | -8.224%
CCCc1cc(NC(=O)c2ccc(Cl)c(N3CCNC3=O)c2)n[nH]1 | 5.533%
COCC(=O)NCc1cc(=O)n2c(n1)CN(Cc1cccs1)CCC2 | 97.08%
CNC(=O)COC1COC2(CCN(Cc3ccncc3F)CC2)C1.O=C(O)C(F)(F)F (stereo unspecified) | 109.2%
CS(=O)(=O)N1CCCC12CCCN(C(=O)c1ccc[nH]1)C2 (stereo unspecified) | -4.016%

From ChEMBL document CHEMBL3988442, “University of Dundee, Small-Polar-MMV Screening Library” (2021)
